Test results from ChEMBL document CHEMBL1961873, “Compounds: GSK PKIS; Assays: Nanosyn kinase panel” (2012).

What was measured:
[1] = target: Tyrosine-protein kinase SYK (Homo sapiens) (UniProt P43405); settings: at 1 µM
[2] = target: T1, Tyrosine-protein kinase Tec (Homo sapiens) (UniProt P42680); settings: at 0.1 µM
T1 sequence (whole entry): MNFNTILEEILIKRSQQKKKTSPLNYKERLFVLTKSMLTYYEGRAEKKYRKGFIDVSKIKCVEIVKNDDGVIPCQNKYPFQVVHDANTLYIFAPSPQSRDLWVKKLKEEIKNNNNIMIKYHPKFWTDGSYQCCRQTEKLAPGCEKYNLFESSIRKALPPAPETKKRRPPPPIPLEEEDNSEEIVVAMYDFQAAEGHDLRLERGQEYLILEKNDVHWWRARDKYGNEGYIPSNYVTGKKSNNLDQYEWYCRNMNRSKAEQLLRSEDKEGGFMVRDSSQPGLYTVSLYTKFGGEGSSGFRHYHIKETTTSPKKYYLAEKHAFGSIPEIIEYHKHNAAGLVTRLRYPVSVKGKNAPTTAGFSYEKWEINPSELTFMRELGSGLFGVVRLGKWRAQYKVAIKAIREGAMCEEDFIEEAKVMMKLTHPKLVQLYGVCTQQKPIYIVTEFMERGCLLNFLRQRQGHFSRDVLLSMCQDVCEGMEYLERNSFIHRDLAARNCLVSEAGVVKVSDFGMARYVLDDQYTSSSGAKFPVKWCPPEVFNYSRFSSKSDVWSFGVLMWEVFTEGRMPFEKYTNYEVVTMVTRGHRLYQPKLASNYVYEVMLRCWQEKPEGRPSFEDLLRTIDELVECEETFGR

[3] = target: T1, Tyrosine-protein kinase Tec (Homo sapiens); settings: at 1 µM
[4] = target: Angiopoietin-1 receptor (Homo sapiens) (UniProt Q02763); settings: at 0.1 µM
[5] = target: Angiopoietin-1 receptor (Homo sapiens) (UniProt Q02763); settings: at 1 µM
[6] = target: T2, Non-receptor tyrosine-protein kinase TNK1 (Homo sapiens) (UniProt Q13470); settings: at 0.1 µM
T2 sequence (whole entry): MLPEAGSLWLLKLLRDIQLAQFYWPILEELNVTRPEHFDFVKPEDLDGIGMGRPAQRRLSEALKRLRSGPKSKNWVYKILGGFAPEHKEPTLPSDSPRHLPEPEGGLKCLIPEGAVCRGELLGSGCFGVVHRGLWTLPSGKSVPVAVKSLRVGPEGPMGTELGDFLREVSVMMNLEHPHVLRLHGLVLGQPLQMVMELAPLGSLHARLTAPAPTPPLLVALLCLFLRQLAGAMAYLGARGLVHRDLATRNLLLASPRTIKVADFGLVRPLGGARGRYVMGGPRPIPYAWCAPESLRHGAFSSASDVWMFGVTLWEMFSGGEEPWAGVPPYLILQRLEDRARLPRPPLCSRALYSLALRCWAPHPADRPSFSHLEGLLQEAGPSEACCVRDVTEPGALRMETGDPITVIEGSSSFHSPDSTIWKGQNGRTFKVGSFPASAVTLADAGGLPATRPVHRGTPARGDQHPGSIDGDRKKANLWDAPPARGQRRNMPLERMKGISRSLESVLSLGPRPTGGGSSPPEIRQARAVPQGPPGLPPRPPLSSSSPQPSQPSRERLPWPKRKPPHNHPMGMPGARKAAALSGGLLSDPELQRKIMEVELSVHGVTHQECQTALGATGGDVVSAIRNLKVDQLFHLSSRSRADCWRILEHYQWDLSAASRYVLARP

[7] = target: T2, Non-receptor tyrosine-protein kinase TNK1 (Homo sapiens); settings: at 1 µM
[8] = target: Activated CDC42 kinase 1 (Homo sapiens) (UniProt Q07912); settings: at 0.1 µM
[9] = target: Activated CDC42 kinase 1 (Homo sapiens) (UniProt Q07912); settings: at 1 µM
[10] = target: High affinity nerve growth factor receptor (Homo sapiens) (UniProt P04629); settings: at 0.1 µM;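 note: each value is a mean of replicate percent inhibition readings against TRKA kinase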
Sequence of High affinity nerve growth factor receptor (Homo sapiens) (P04629 33-796 limits assumed): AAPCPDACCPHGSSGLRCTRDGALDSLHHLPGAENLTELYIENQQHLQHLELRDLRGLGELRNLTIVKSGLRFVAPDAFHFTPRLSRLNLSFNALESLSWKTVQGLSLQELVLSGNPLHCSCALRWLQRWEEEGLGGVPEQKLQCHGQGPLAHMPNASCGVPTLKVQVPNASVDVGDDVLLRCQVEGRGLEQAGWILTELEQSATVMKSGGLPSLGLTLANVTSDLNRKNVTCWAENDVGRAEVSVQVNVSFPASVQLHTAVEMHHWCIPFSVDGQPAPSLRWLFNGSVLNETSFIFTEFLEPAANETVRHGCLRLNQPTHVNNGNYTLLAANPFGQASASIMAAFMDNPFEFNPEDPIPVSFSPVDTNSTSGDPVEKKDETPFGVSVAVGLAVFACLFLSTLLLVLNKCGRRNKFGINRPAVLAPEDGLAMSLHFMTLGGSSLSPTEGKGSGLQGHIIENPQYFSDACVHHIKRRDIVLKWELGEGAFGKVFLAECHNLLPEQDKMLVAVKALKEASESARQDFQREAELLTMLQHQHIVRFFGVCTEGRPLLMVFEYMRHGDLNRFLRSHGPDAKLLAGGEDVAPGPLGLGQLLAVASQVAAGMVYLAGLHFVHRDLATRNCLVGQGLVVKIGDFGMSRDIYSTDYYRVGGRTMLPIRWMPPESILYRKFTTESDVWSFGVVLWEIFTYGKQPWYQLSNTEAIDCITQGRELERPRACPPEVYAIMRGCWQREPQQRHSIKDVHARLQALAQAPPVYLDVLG

Sequence of Activated CDC42 kinase 1 (Homo sapiens) (Q07912 whole entry, looked up): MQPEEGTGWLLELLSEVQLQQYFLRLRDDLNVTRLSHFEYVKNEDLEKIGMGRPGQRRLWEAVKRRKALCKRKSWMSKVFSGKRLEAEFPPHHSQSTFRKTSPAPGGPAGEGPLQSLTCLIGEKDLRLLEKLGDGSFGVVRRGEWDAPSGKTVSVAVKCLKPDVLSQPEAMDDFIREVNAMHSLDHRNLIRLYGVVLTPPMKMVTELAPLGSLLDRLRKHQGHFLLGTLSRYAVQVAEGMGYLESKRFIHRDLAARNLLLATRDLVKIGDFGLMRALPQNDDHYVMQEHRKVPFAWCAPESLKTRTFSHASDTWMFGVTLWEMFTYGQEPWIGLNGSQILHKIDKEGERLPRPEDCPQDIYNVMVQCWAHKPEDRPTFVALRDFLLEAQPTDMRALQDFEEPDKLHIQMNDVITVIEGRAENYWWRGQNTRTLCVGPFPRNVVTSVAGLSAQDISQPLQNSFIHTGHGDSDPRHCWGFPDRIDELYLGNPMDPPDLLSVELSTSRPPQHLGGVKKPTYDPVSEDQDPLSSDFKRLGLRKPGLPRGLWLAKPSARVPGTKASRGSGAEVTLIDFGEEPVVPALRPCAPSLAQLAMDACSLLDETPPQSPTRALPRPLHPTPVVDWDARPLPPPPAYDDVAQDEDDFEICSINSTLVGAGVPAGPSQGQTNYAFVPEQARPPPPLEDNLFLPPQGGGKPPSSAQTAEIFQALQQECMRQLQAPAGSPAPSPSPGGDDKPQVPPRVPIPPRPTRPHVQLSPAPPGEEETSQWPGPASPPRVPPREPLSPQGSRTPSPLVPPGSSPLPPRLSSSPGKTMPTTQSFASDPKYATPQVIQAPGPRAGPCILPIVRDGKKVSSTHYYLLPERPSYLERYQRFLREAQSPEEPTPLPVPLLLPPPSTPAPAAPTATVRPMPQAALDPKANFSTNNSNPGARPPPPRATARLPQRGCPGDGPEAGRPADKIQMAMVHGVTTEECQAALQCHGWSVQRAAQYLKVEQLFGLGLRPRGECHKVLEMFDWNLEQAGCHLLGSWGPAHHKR
Sequence of Angiopoietin-1 receptor (Homo sapiens) (Q02763 whole entry): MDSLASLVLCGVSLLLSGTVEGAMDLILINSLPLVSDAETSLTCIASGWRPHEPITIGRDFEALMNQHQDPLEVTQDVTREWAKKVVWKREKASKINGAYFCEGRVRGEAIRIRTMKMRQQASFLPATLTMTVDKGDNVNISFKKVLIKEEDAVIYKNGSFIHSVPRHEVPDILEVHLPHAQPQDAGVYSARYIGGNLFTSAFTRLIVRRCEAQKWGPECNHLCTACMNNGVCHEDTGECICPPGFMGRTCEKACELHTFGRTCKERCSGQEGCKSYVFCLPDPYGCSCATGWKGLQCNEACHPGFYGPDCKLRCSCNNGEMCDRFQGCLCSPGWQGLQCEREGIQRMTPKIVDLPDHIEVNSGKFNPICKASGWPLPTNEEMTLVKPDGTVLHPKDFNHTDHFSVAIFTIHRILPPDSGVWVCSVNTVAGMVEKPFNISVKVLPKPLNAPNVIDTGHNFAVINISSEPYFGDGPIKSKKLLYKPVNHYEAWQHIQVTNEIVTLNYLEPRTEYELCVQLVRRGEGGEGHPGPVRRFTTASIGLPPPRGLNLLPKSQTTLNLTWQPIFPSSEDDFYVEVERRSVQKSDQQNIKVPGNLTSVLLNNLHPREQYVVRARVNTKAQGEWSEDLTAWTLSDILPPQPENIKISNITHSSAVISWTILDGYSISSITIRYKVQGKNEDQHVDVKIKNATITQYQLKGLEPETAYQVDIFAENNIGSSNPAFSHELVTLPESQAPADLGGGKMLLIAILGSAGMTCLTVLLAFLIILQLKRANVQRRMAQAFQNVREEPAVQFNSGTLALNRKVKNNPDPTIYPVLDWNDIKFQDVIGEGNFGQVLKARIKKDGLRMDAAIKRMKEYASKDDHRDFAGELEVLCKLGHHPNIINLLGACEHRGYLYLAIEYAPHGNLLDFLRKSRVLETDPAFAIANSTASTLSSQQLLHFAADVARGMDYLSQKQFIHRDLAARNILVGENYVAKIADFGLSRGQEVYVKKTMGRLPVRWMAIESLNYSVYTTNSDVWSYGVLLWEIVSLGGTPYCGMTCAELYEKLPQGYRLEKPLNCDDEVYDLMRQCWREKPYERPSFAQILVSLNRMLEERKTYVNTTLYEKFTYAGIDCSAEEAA

| SMILES | inhibition [1] [%] | inhibition [2] [%] | inhibition [3] [%] | inhibition [4] [%] | inhibition [5] [%] | inhibition [6] [%] | inhibition [7] [%] | inhibition [8] [%] | inhibition [9] [%] | inhibition [10] [%] |
| --- | --- | --- | --- | --- | --- | --- | --- | --- | --- | --- |
| COC(=O)Nc1nc2ccc(S(=O)(=O)c3ccc(NC(=O)Nc4cc(C(F)(F)F)ccc4F)cc3)cc2[nH]1 | 0.05 | 3.65 | 2.49 | 5.47 | 10.9 | -0.2 | -6.28 | 0.69 | 0.6 | 1.94 |
| COc1cc2c(cc1Nc1nc(Nc3ccsc3C(N)=O)c3cc[nH]c3n1)N(C(=O)CN(C)C)CCC2(C)C | 4.93 | 5.38 | 8.93 | 1.06 | 3.63 | 60.5 | 89.3 | 6.79 | 43.5 | 2.83 |
| CN1CCC(n2cnc(-c3ccc(F)cc3)c2-c2ccnc(N)n2)CC1 | -1.2 | 3.52 | 5.01 | 3.13 | 2.56 | 1.5 | 8.96 | 0.57 | 1.23 | 0.03 |
| CCN1CCC(CC(=O)Nc2n[nH]c3nnc(-c4cccc(F)c4F)cc23)CC1 | -2.27 | 0.83 | 2.99 | 1.5 | 10.3 | 1.03 | 4.94 | 0.46 | 1.64 | -1.1 |
| Fc1ccc(-c2cc(-c3c[nH]nc3-c3ccccn3)ccn2)cc1 | -0.94 | 3.71 | 3.67 | 2.32 | 2.49 | 3.71 | 17.8 | 2.51 | 1.26 | 2.16 |
| O=S(=O)(CCNCc1ccc(-c2ccc3ncnc(Nc4ccc(OCc5cccc(F)c5)c(Cl)c4)c3c2)o1)c1ccccc1 | -4.14 | 1.85 | 5.02 | 5.73 | 8.7 | 4.16 | 22.3 | 2.38 | 1.4 | 2.46 |
| CCN(CC)S(=O)(=O)c1ccc(OC)c(Nc2ncc(-c3ccccc3)o2)c1 | -0.04 | 2.99 | 11.9 | 4.38 | 14 | 15.6 | 72.1 | -0.01 | 1.62 | 4.25 |
| CCn1c(-c2nonc2N)nc2cnc(Oc3cccc(NC(=O)c4ccc(N(C)C)cc4)c3)cc21 | 0.64 | 3.07 | 2.35 | 2.52 | 4.62 | 6.05 | 6.93 | 0.85 | 0.38 | 1.37 |
| c1ccc(COc2ccc(Nc3ncnc4ccc(-c5ccco5)cc34)cc2)cc1 | -0.46 | 1.31 | 3.25 | 2.64 | 3.4 | 1.53 | 5.09 | -0.27 | 0.03 | -2.34 |
| NC(=O)c1sc(-n2cnc3ccc(C(F)(F)F)cc32)cc1OCc1ccccc1Br | 0.09 | 2.5 | 2.78 | 2.27 | 3.55 | 1.47 | 9.04 | 0.36 | 0.65 | 4.01 |
| CC(=O)NCc1cccc(C#Cc2cncnc2Nc2ccc(OCc3cccc(F)c3)c(Cl)c2)c1 | 2.55 | 0.58 | 0.89 | 0.95 | 4.38 | -1.56 | -1.3 | -0.45 | -0.03 | 1.25 |
| COc1cc2ncn(-c3cc(OCc4ccccc4C(F)(F)F)c(C(=O)N(C)C)s3)c2cc1OC | 1.81 | 0.84 | 2.14 | 1.94 | 3.94 | 8.67 | 48.7 | 0.68 | 7.7 | 1.49 |
| FC(F)(F)c1cccc(-c2nn3ncccc3c2-c2ccnc(Nc3ccc4c(c3)OCCO4)n2)c1 | -1.91 | 4.21 | 15.5 | 4.09 | 10.6 | 1.44 | 5.7 | 0.31 | 0.47 | 1.71 |
| CCNC(=O)O[C@H]1CN[C@H](C#Cc2cc3ncnc(Nc4ccc(OCc5cccc(F)c5)c(Cl)c4)c3s2)C1 | 0.53 | 4.9 | 5.79 | 1.23 | 3.88 | 3.2 | 10.3 | 1.33 | 1.05 | 4.7 |
| COc1ccc(-c2oc3ncnc(N)c3c2-c2ccc(NC(=O)Nc3cc(C(F)(F)F)ccc3F)cc2)cc1 | -8.92 | 5.43 | 14 | 79.3 | 86.1 | 21 | 85.3 | 4.09 | 9.81 | 71.1 |
| CCOc1ccc2c(-c3ccnc(Nc4cccc(C(F)(F)F)c4)n3)cnn2n1 | -6.38 | -0.08 | 4.44 | 1.3 | 7.44 | -0.72 | 14.7 | 0.55 | 0.5 | 0.72 |
| COc1ccc(-c2nn3ncccc3c2-c2ccnc(Nc3ccc4c(c3)OCCO4)n2)cc1 | -0.41 | 1.33 | 11.9 | 8.07 | 45.9 | 6.95 | 51.1 | -0.12 | 3.47 | 0.04 |

| SMILES | inhibition [1] [%] | inhibition [2] [%] | inhibition [3] [%] | inhibition [4] [%] | inhibition [5] [%] | inhibition [6] [%] | inhibition [7] [%] | inhibition [8] [%] | inhibition [9] [%] | inhibition [10] [%] |
| --- | --- | --- | --- | --- | --- | --- | --- | --- | --- | --- |
| O=C(Nc1n[nH]c2cc(-c3ccc(F)cc3)ccc12)C1CC1 | 1.05 | 3.06 | 4.11 | 1.89 | 6.64 | 0.9 | 5.38 | 0.53 | 1.19 | 4.77 |
| CNC(=O)c1cccc(C#Cc2cncnc2Nc2ccc(OCc3cccc(F)c3)c(Cl)c2)c1 | 0.47 | 0.86 | 2.99 | -0.1 | 2.32 | -0.06 | 10.8 | -0.6 | 0.21 | -0.85 |
| COc1cccc(-n2ncc3c(N/N=C/c4ccc(F)cc4)ncnc32)c1 | -3.59 | 5 | 9.02 | 2.18 | 5.99 | 5.45 | 12.4 | 1.52 | 3.5 | 4.72 |
| Cc1ccc(O)cc1Nc1ccnc2cc(-c3ccccn3)ccc12 | 1.9 | 46 | 83.4 | 7.91 | 48.2 | 8.49 | 38.1 | 2.64 | 18 | 4 |
| CCc1nn2ncccc2c1-c1ccnc(NC2CC2)n1 | 2.4 | 3.41 | 4.89 | 4.14 | 6.65 | 1.41 | 5.48 | 1.22 | 2.89 | 0.51 |
| Nc1nc(-c2ccc(F)cc2)c(-c2ccc3ncccc3n2)s1 | 0.4 | 4.57 | 6.46 | 1.26 | 4.32 | 4.65 | 6.8 | 1.85 | 3.57 | 4.1 |
| COc1ccc(-c2cc(-c3c[nH]nc3-c3ccccn3)ccn2)cc1 | -0.69 | 4.44 | 5.59 | 2.18 | 2.66 | 4.34 | 11.9 | 1.58 | 3.35 | 1.86 |
| CC(=O)Nc1cccc(C#Cc2cncnc2Nc2ccc(OCc3cccc(F)c3)c(Cl)c2)c1 | 0.71 | 5.52 | 8.88 | 1.44 | 7.33 | 0.67 | 1.04 | 1.8 | 5.63 | 0.89 |
| Fc1ccc(-c2nn3ncccc3c2-c2ccnc(Nc3ccc4c(c3)OCCO4)n2)cc1 | -3.1 | 11.3 | 45.3 | 6.26 | 23.4 | 8.48 | 30.4 | 1.35 | 13 | 2.82 |
| COc1ccc(-c2cc3c(N)ncnc3o2)cc1 | -0.57 | -1.03 | 3.07 | 2.49 | 2.73 | -0.85 | 6.1 | -0.17 | 1.96 | -0.83 |
| CC1=C(C(=O)Nc2cc(Cl)c3[nH]ncc3c2)C(c2ccc(C(F)(F)F)cc2)CC(=O)N1 (stereo not given) | 1.05 | 3.36 | 6.05 | 4.83 | 5.04 | 4.45 | 3.87 | 0.65 | 2.37 | 3.77 |
| Fc1cccc(COc2ccc(Nc3ncnc4sc(-c5ccco5)cc34)cc2Cl)c1 | -6.92 | 0.94 | 5.13 | 4.1 | 6.76 | 1.8 | 17 | 1.13 | 1.93 | 1.02 |
| N#Cc1c(NC(=O)CN2CCOCC2)sc2c1CCCC2 | -1.53 | 3.74 | 7.22 | 2.61 | 4.26 | 3.32 | 8.64 | 1.58 | 3.21 | 3.46 |
| CCn1c(-c2nonc2N)nc2ccccc21 | 0.1 | 3.65 | 7.35 | 0.56 | -0.01 | 2.77 | 4.19 | 1.12 | 2.47 | 3.39 |
| CN1CCC(n2cnc(-c3ccc(F)cc3)c2-c2ccnc(Nc3ccccc3)n2)CC1 | 0.18 | 3.59 | 3.4 | 2.95 | 4.52 | -0.22 | 7.4 | 0.74 | 2.45 | -0.03 |
| Fc1ccc(-c2nn3ccccc3c2-c2ccncc2)cc1 | 0.32 | 1.22 | 2.64 | 3.2 | 4.76 | -0.64 | 0.91 | 0.16 | 0.87 | 2.3 |
| CCn1c(-c2nonc2N)nc2c(C#CC(C)(C)O)ncc(OC3CCNCC3)c21 | 1.12 | 5.92 | 3.33 | 4.81 | 7.95 | 1.33 | 0.26 | 0.61 | 1.17 | 2.16 |
